From PubChem BioAssay
A number with no mark means an inactive call. No rule for the calls is given here.

target: Pantothenate synthetase (Mycobacterium tuberculosis (strain ATCC 25618 / H37Rv)) (UniProt P9WIL5); experiment: Recombinant Mtb pantothenate synthetase (PanC) inhibitors, coupled enzyme, confirmatory (AID 375); details: coupled enzyme assay; at 10 µM, hits give high values;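 also: 0% = full reaction with vehicle and 100% = no enzyme background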
Sequence (P9WIL5 whole entry, looked up): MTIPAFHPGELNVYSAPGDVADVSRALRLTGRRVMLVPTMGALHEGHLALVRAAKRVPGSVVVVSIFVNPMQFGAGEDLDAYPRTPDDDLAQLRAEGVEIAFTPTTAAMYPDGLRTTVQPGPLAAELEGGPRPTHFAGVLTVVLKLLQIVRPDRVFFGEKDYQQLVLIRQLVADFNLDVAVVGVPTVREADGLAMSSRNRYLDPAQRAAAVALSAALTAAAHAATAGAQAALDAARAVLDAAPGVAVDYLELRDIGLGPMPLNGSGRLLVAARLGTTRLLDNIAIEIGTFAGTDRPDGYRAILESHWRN

| Structure (SMILES) | inhibition [%] |
| --- | --- |
| Oc1ccccc1C1=Nc2nc3ccccc3n2C(c2ccccc2)C1 (stereo not given) | 0 |
| Oc1c(Cl)cc(Cl)c2c1NCCC2 | 1 |
| CCCCCOC(=O)C1=C(C)N(C)C(=O)NC1c1cc(Br)c(O)c(OC)c1 (stereo not given) | 0 |
| CC(=O)NC(Cc1cc(C)ccc1C)C(=O)N1CCN(C(=O)Nc2ccc(C(C)=O)cc2)CC1 (stereo not given) | 0 |
| N#Cc1c(NCc2ccccc2)ccnc1NCc1cccnc1 | 0 |
| Cc1ccc(-c2nc3ccccc3[nH]2)s1 | 0 |
| Cn1c(=O)c2c(nc(Oc3ccc4c(c3)OCO4)n2Cc2ccc(F)cc2)n(C)c1=O | 0 |
| CC1(C)CC(=O)C(C=NC(CCC(N)=O)C(=O)O)=C(O)C1 (stereo not given) | 3 |
| FC(F)(F)c1cc(-c2ccco2)nc(-n2nnc3ccccc32)n1 | 0 |
| CCCCOc1ccc(-c2ncc(Cl)cn2)cc1 | 0 |
| COc1ccc(-c2nc(N3CCCC3)[nH]c(=O)c2C#N)cc1 | 0 |
| COc1ccccc1-n1cnc2cc(NS(=O)(=O)c3ccccc3)ccc21 | 0 |
| CCOC(=O)N1CCC2(O)CCCCC2C1c1ccc(F)cc1 (stereo not given) | 1 |
| CCOC(=O)N1CCC(NC(=O)c2cnn3ccccc23)CC1 | 0 |
| COC(=O)Nc1ccc(C)cc1NC(=O)OC | 2 |
| CCn1c(=O)cc(SCC(=O)N2CCN(C3CCCCC3)CC2)c2ccccc21 | 2 |
| CCN1C(=O)C(C(=O)Nc2ccc(OC)cc2)C2CC1(C)Oc1ccccc12 (stereo not given) | 0 |
| CCOC(=O)C1CSC(CC(=O)Nc2ccc(Cl)cc2)C(=O)N1 (stereo not given) | 0 |
| O=C(O)c1[nH]c2ccc(Cl)cc2c1CC(=O)N1CCN(C(=O)c2ccco2)CC1 | 2 |
| c1cncc(-c2nnc(-c3ccco3)o2)c1 | 4 |

| Structure (SMILES) | inhibition [%] |
| --- | --- |
| NC(=O)c1cccc(S(=O)(=O)N2CCCCC2)c1 | 0 |
| Nc1nonc1-c1noc(-c2ccccc2Br)n1 | 0 |
| CCOC(=O)C1CCCN(C/C(O)=C(\C#N)c2nc(-c3ccc(Cl)cc3)cs2)C1 (stereo not given) | 5 |
| CC(NC(=O)c1ccccc1NC(=O)c1ccco1)C(=O)O (stereo not given) | 0 |
| O=C(CSc1ncnc2c1oc1ccccc12)Nc1ccccc1F | 2 |
| O=C(Cn1ncc2c1-c1ccccc1OC2)Nc1ccc(Cl)cn1 | 6 |
| C=CCn1c(N)c(C(=O)NCCC2=CCCCC2)sc1=S | 0 |
| COC(=O)Nc1nc2ccc(Sc3ccccc3)cc2[nH]1 | 8 |
| COc1ccc(S(=O)(=O)Cc2ccc(C(=O)NCCc3ccc(S(N)(=O)=O)cc3)o2)cc1 | 0 |
| COc1ccccc1N(CC(=O)NCc1ccccn1)S(C)(=O)=O | 0 |
| C=CCn1c(SCc2ccc(C#N)cc2)nnc1-c1cccc(Cl)c1 | 1 |
| Cc1c(CCC#N)c(N2CCN(C3CCCCC3)CC2)n2c(nc3ccccc32)c1C#N | 3 |
| O=C(CSc1nc2c(sc3ccccc32)c(=O)n1Cc1ccco1)NCC1CCCO1 (stereo not given) | 2 |
| Nc1ccc(-n2c(N)c(C(=O)NCc3ccc4c(c3)OCO4)c3nc4ccccc4nc32)cc1 | 14 |
| O=C1NC2(Nc3ccccc31)C(=O)Nc1ccccc12 (stereo not given) | 0 |
| O=C(CNCCC1=CCCCC1)Nc1ccccc1N1CCCCC1 | 0 |
| CCC1CCCCN1c1nc(-c2ccncc2)nc2ccccc12 (stereo not given) | 1 |
| CC1(C)CC(=O)C(C=Nc2ccc3c(c2)OCO3)=C(O)C1 | 7 |
| COc1cc2c(N3CCOCC3)cc(O)c(CC(=O)Nc3ccccc3)c2cc1OC | 7 |
| CCC(C)NC(=O)C1(C)CCC(=O)N1CCc1ccc(OC)c(OC)c1 (stereo not given) | 0 |
